Measurements reported in ChEMBL document CHEMBL4296182, “CO-ADD screening of NIH NCI Diversity Set V”.
For part of these data: Measured potencies and affinities stand elsewhere.

What was measured:
[1] = system: Staphylococcus aureus; assay: Antibacterial activity against Staphylococcus aureus MRSA ATCC 43300 (CO-ADD:GP_020); MIC in CAMBH media using NBS plates, by Resazurin F(560/590); assay type: functional; conditions: Concentration 20 uM, ASSAY_TEST Inhibition of Bacterial Growth, detection method Resazurin, Fluorescence (ex560/em590), MEDIA CAMHB, plate type 384well, CORNING #3640, time 18 hr
[2] = system: Acinetobacter baumannii; assay: Antibacterial activity against Acinetobacter baumannii ATCC 19606 (CO-ADD:GN_034); MIC in CAMBH media using NBS plates, by Resazurin F(560/590); assay type: functional; conditions: Concentration 20 uM, ASSAY_TEST Inhibition of Bacterial Growth, detection method Resazurin, Fluorescence (ex560/em590), MEDIA CAMHB, plate type 384well, CORNING #3640, time 18 hr
[3] = system: Escherichia coli; assay: Antibacterial activity against Escherichia coli ATCC 25922 (CO-ADD:GN_001); MIC in CAMBH media using NBS plates, by Resazurin F(560/590); assay type: functional; conditions: Concentration 20 uM, ASSAY_TEST Inhibition of Bacterial Growth, detection method Resazurin, Fluorescence (ex560/em590), MEDIA CAMHB, plate type 384well, CORNING #3640, time 18 hr
[4] = system: Klebsiella pneumoniae; conditions: Concentration 20 uM; ASSAY_TEST Inhibition of Bacterial Growth; detection method Absorption (OD600); MEDIA CAMHB; plate type 384well; NBS; CORNING #3640; time 18 hr
[5] = system: Candida albicans; conditions: 20 µM
[6] = system: Cryptococcus neoformans; conditions: Concentration 20 uM; ASSAY_TEST Inhibition of Fungal Growth; detection method Resazurin; Absorption (OD600-OD570); plate type 384well; NBS; CORNING #3640

| SMILES | Inhibition [1] | Inhibition [2] | Inhibition [3] | Inhibition [4] | Inhibition [5] | Inhibition [6] |
| --- | --- | --- | --- | --- | --- | --- |
| Cc1cc(O)c(-c2cc(O)c(C)cc2O)cc1O | 5.49% | -9.17% | 6.61% | 0.01% | 5.95% | 17.06% |
| O=c1nc(Oc2ccccc2)nc2ncccn12 | 18.68% | 13.4% | 27.8% | 4.93% | 7.13% | -13.98% |
| CC(=O)NCC(O)c1ccc([N+](=O)[O-])cc1 (stereo unspecified) | 9.36% | -9% | 7.49% | 22.16% | 1.24% | 2.12% |
| C=CCOCCN(CC)CC | -2.28% | -4.48% | -9.5% | 7.56% | 2.62% | 15.03% |
| COc1ccccc1/C=C1\Cc2ccccc2C1=O | -0.35% | 7.42% | -7.65% | 12% | 10.8% | -2% |
| CSC(=N)NS(=O)(=O)c1ccc(NC(C)=O)cc1 | 1.24% | -21.01% | 12.78% | 3.27% | 0.03% | -9.44% |
| COCCn1c2nc(=O)n(-c3ccccc3)c(=O)c-2nc2ccccc21 | 12.62% | -2.61% | 6.79% | 23.4% | 1.39% | 4.88% |
| N#CC1=C(Nc2ccccc2Cl)SC(c2ccncc2)NC1=O (stereo unspecified) | -1.66% | 6.04% | -3.11% | 12.56% | 4.49% | -0.15% |
| CCc1oc2ccccc2c1C(=O)c1cc(Br)c(O)c(Br)c1 [BENZBROMARONE] | -12.4% | -9.24% | 7.93% | 12.45% | 9.57% | -6.93% |
| NC(=O)c1ccc(Cl)c2ccccc12 | 11.2% | -9.07% | 13.67% | 7.47% | 6.64% | -4.82% |
| COc1cc(-c2ccc(Nc3ccccc3C(=O)O)c(OC)c2)ccc1Nc1ccccc1C(=O)O | 0.05% | 8.67% | 4.59% | -0.01% | -0.13% | -0.24% |
| COc1ccccc1N=NNc1ccccc1OC | 15.47% | -0.02% | 3.88% | 9.87% | 2.77% | -8.49% |
| CN1CCN(C(=O)Nc2ccc([N+](=O)[O-])cc2)CC1 | 7.33% | 6.21% | 0.54% | 6.75% | 1.28% | -7.02% |
| Cc1cc(S)nc(S)n1 | 19.64% | -5.84% | 8.34% | 8.54% | -0.64% | -0.35% |
| NCC(=O)c1cccc2ccc[n+]([O-])c12 | 9.77% | 5.17% | 0.84% | 20.91% | 0.31% | -8.51% |
| c1ccc(-c2nnc3nc(N4CCCCC4)nc(N4CCCCC4)n23)cc1 | -3.53% | -1.96% | 14.28% | 1.6% | 1.09% | -15.11% |
| O=c1nc(Nc2cccc(Cl)c2)oc2cc(Cl)oc(=O)c12 | 6.93% | 3.28% | 2.7% | 6.71% | 20.4% | -13.47% |
| O=C(O)CCC(=O)c1ccc2ccc3cccc4ccc1c2c34 | -4.99% | 9.69% | -8.48% | 28.79% | 21.7% | -11.75% |
| CCn1c2ccccc2c2cc(NC(=O)Nc3ccc([N+](=O)[O-])cc3C)ccc21 | 15.43% | 8.35% | 6.19% | 0.72% | 18.4% | 0.49% |
| Cn1c(=O)c2nc(CNc3ccc(C(=O)O)cc3)[nH]c2n(C)c1=O | -13.67% | 2.67% | -18.91% | 4.5% | 2.41% | 17.72% |
| O=c1cc(-c2ccc(O)cc2)oc2c(O)c(O)c(O)c(O)c12 | 7.67% | -15.85% | 3.54% | 11.62% | 6.97% | -2.27% |
